The assay concerns Salmonella enterica serovar Typhimurium SL1344. The assay is described as follows: normalized intracellular growth (luminescence, IQM-normalized) in RAW264.7 macrophages (fraction of plate interquartile mean); higher = more bacterial growth (less inhibition). As to conditions: 10 µM.

± gives the standard deviation of the averaged measurements. In all, about 1,600 compounds were measured (“normalized intracellular growth (luminescence, IQM-normalized) in RAW264.7 macrophages”: median about 1, lowest 2% from about 0.43 on). Only a selection was taken, and the lowest values are over-represented in it overall.

This is an account of results in the supplement of paper PMC6331611.

As for `CN(C)[C@@H]1C(O)=C(C(N)=O)C(=O)[C@@]2(O)C(O)=C3C(=O)c4c(O)ccc(Cl)c4[C@@H](O)[C@H]3C[C@@H]12`, the normalized intracellular growth is, setting by setting: (time point: T3 (3 h)) 0.727 ± 0.11; (time point: Tfinal (~6 h)) 0.176 ± 0.0084.
Consider `O=C(O)CN1C(=O)c2cccc3cccc(c23)C1=O`, for which the normalized intracellular growth runs as follows: (time point: T3 (3 h)) 0.914 ± 0.099; (time point: Tfinal (~6 h)) 1.05 ± 0.096.
For `N[C@H]1C(O)O[C@H](CO)[C@@H](O)[C@@H]1O` (stereo not given in full), the normalized intracellular growth (time point: T3 (3 h)) worked out at 0.967 ± 0.045 and the normalized intracellular growth (time point: Tfinal (~6 h)) is 0.999 ± 0.058.
In the same order, the values of `FC(F)(F)COCC(F)(F)F` are 0.946 ± 0.09 and 0.9 ± 0.27.
Turning to `C=CC1=C(C(=O)O)N2C(=O)[C@@H](NC(=O)/C(=N\O)c3csc(N)n3)[C@H]2SC1`, the normalized intracellular growth (time point: T3 (3 h)) stood at 0.973 ± 0.034 and the normalized intracellular growth (time point: Tfinal (~6 h)) turned out to be 0.0262 ± 0.0031.
Regarding `Cc1cc(C(C)(C)C)c(O)c(C(C)(C)C)c1`, the normalized intracellular growth runs as follows: (time point: T3 (3 h)) 1.06 ± 0.046; (time point: Tfinal (~6 h)) 0.834 ± 0.12.
For `CCCCCCCC/C=C\CCCCCCCC(=O)O.NCCO` the same measures were 1.05 ± 0.035 and 1.09 ± 0.041.
Take `CCC(=O)O[C@H](CC(=O)O)C[N+](C)(C)C`: the normalized intracellular growth reads like this: (time point: T3 (3 h)) 1.06 ± 0.052; (time point: Tfinal (~6 h)) 1 ± 0.028.
Consider `Cn1nnnc1SCC1=C(C(=O)O)N2C(=O)[C@@H](NC(=O)[C@H](O)c3ccccc3)[C@H]2SC1`, for which the normalized intracellular growth was 1.08 ± 0.041 (time point: T3 (3 h)) and 1.02 ± 0.17 (time point: Tfinal (~6 h)).
In the same order, the values of `C=C[C@H]1CN2CC[C@H]1C[C@H]2[C@H](O)c1ccnc2ccc(OC)cc12` are 0.978 ± 0.042 and 0.953 ± 0.058.
For `CC1=CC(=O)NS(=O)(=O)O1` the same measures were 1.06 ± 0.077 and 1.04 ± 0.089.
In the same order, the values of `O=C(N[C@H](CO)[C@H](O)c1ccc([N+](=O)[O-])cc1)C(Cl)Cl` are 0.927 ± 0.049 and 0.163 ± 0.022.
Take `O=S(=O)(O)CCCS(=O)(=O)O`: the normalized intracellular growth stood at 1.01 ± 0.095 (time point: T3 (3 h)) and 0.9 ± 0.34 (time point: Tfinal (~6 h)).
As for `CC12CCC(CC1)C(C)(C)O2`, the normalized intracellular growth is, setting by setting: (time point: T3 (3 h)) 1.02 ± 0.024; (time point: Tfinal (~6 h)) 0.96 ± 0.18.
In the case of `FCOC(C(F)(F)F)C(F)(F)F`, the normalized intracellular growth (time point: T3 (3 h)) was 1.01 ± 0.052 and the normalized intracellular growth (time point: Tfinal (~6 h)) amounted to 0.806 ± 0.18.
Consider `CNC(=O)c1c(I)c(NC(C)=O)c(I)c(C(=O)O)c1I`, for which the normalized intracellular growth is, setting by setting: (time point: T3 (3 h)) 1.01 ± 0.056; (time point: Tfinal (~6 h)) 0.883 ± 0.21.
For `Cc1ncc([N+](=O)[O-])n1C` the same measures were 0.936 ± 0.053 and 0.98 ± 0.1.
With `CCOC(=O)C1=C[C@@H](OC(CC)CC)[C@H](NC(C)=O)[C@@H](N)C1`, the normalized intracellular growth worked out at 1.01 ± 0.021 (time point: T3 (3 h)) and 1.33 ± 0.15 (time point: Tfinal (~6 h)).
For `CC(=O)Nc1ccc(S(=O)(=O)c2ccc(NC(C)=O)cc2)cc1` the same measures were 1.01 ± 0.04 and 0.912 ± 0.062.
In the same order, the values of `CCOc1ccc(Cc2nccc3cc(OCC)c(OCC)cc23)cc1OCC` are 0.925 ± 0.09 and 0.43 ± 0.11.
Turning to `COC(=O)N/N=C/c1c[n+]([O-])c2ccccc2[n+]1[O-]`, the normalized intracellular growth was 0.957 ± 0.032 (time point: T3 (3 h)) and 0.309 ± 0.16 (time point: Tfinal (~6 h)).
In the case of `CS(=O)(=O)c1ccc([C@@H](O)[C@@H](CF)NC(=O)C(Cl)Cl)cc1`, the normalized intracellular growth runs as follows: (time point: T3 (3 h)) 1.27 ± 0.096; (time point: Tfinal (~6 h)) 0.22 ± 0.17.
As for `CC(=O)N[C@@H](CCC(N)=O)C(=O)O`, the normalized intracellular growth was determined as 0.959 ± 0.023 (time point: T3 (3 h)) and 0.942 ± 0.11 (time point: Tfinal (~6 h)).
For `C=C(C)[C@H]1CC=C(C)CC1` the same measures were 0.96 ± 0.013 and 1.1 ± 0.098.
Take `CCC/C=C\C=C/C(=O)N[C@@H](CC(N)=O)C(=O)NC(CC(N)=O)C(=O)N[C@@H](C(=O)N[C@H](CCCN)C(=O)N[C@@H](C(=O)N[C@@H](C(=O)N[C@@H](C(=O)N[C@H](C(=O)N[C@@H](Cc1ccccc1)C(=O)N[C@H](CCCN)C(=O)NC(C(=O)N[C@H](C(=O)NC(C(=O)NCC(=O)N[C@@H](CC(C)C)C(=O)N[C@H](C)C(=O)NC(C(=O)O)C1CCC(O)C(Cl)C1)C1CCC(O)CC1)[C@H](C)O)C1CCC(O)CC1)[C@H](C)O)C1CCC(O)CC1)C1CCC(O)CC1)[C@H](C)O)C1CCC(O)CC1` (stereo not given in full) [RAMOPLANIN [A2 shown; 2mM]]: the normalized intracellular growth was found to be 0.984 ± 0.051 (time point: T3 (3 h)) and 1.17 ± 0.15 (time point: Tfinal (~6 h)).
In the same order, the values of `NCCCC(=O)O` [gamma-AMINOBUTYRIC ACID] are 0.9762 ± 0.0094 and 1.05 ± 0.096.
`O=C1OC2(c3ccc(O)cc3Oc3cc(O)ccc32)c2ccccc21`: the normalized intracellular growth is, setting by setting: (time point: T3 (3 h)) 1.02 ± 0.069; (time point: Tfinal (~6 h)) 0.891 ± 0.079.
For `COCC1=C(C(=O)OC(C)OC(=O)OC(C)C)N2C(=O)[C@@H](NC(=O)/C(=N\OC)c3csc(N)n3)[C@H]2SC1` (stereo not given in full), the normalized intracellular growth (time point: T3 (3 h)) was determined as 0.953 ± 0.066 and the normalized intracellular growth (time point: Tfinal (~6 h)) stood at 1.06 ± 0.2.
In the same order, the values of `C=CCCCCCCCCC(=O)[O-].C=CCCCCCCCCC(=O)[O-].[Zn+2]` are 1 ± 0.048 and 0.832 ± 0.1.
For the compound `CN(C)[C@@H]1C(O)=C(C(N)=O)C(=O)[C@@]2(O)C(O)=C3C(=O)c4c(O)cccc4[C@@](C)(O)[C@H]3C[C@@H]12`, the normalized intracellular growth was 0.598 ± 0.062 (time point: T3 (3 h)) and 0.209 ± 0.048 (time point: Tfinal (~6 h)).
For `CC(C)C[C@@H]1NC(=O)[C@H](CCCN)NC(=O)[C@H](C(C)C)NC(=O)[C@H](Cc2ccc(O)cc2)N[C@@H](CCC(=O)O)C(=O)N[C@@H](CC(N)=O)C(=O)[C@@H](Cc2ccccc2)NC(=O)[C@H](Cc2ccccc2)NC(=O)[C@@H]2CCCN2C(=O)[C@@H](Cc2ccccc2)NC1=O` the same measures were 0.95 ± 0.055 and 1 ± 0.064.
As to `CCn1cc(C(=O)O)c(=O)c2cc(F)c(N3CCNCC3)cc21`, the normalized intracellular growth reads like this: (time point: T3 (3 h)) 1.07 ± 0.028; (time point: Tfinal (~6 h)) 1.19 ± 0.029.
In the case of `CNC(=N)NCCC[C@H](N)C(=O)O`, the normalized intracellular growth (time point: T3 (3 h)) was found to be 1.11 ± 0.029 and the normalized intracellular growth (time point: Tfinal (~6 h)) worked out at 0.921 ± 0.26.
As to `Cc1c2oc3c(C)ccc(C(=O)N[C@@H]4C(=O)N[C@H](C(C)C)C(=O)N5CCC[C@H]5C(=O)N(C)CC(=O)N(C)[C@@H](C(C)C)C(=O)O[C@@H]4C)c3nc-2c(C(=O)N[C@@H]2C(=O)N[C@H](C(C)C)C(=O)N3CCC[C@H]3C(=O)N(C)CC(=O)N(C)[C@@H](C(C)C)C(=O)O[C@@H]2C)c(N)c1=O`, the normalized intracellular growth was found to be 0.861 ± 0.057 (time point: T3 (3 h)) and 1.05 ± 0.12 (time point: Tfinal (~6 h)).
`CCCNC(C)(C)COC(=O)c1ccccc1`: the normalized intracellular growth worked out at 0.828 ± 0.083 (time point: T3 (3 h)) and 0.1174 ± 0.0011 (time point: Tfinal (~6 h)).
For `CCCCCN(C)CCC(O)(P(=O)(O)O)P(=O)(O)O` the same measures were 0.886 ± 0.014 and 0.0897 ± 0.012.
In the same order, the values of `CC(=O)OCC1=C(C(=O)O)N2C(=O)[C@@H](NC(=O)Cc3cccs3)[C@H]2SC1` are 0.979 ± 0.037 and 1.01 ± 0.027.
For `CCn1cc(C(=O)O)c(=O)c2cc(F)c(N3CCN(C)CC3)cc21` the same measures were 1.11 ± 0.11 and 0.012 ± 0.0031.
Consider `CO/N=C(\C(=O)N[C@@H]1C(=O)N2C(C(=O)O)=C(CSc3nc(=O)c(O)nn3C)CS[C@H]12)c1csc(N)n1`, for which the normalized intracellular growth reads like this: (time point: T3 (3 h)) 0.891 ± 0.022; (time point: Tfinal (~6 h)) 0.311 ± 0.035.
For `O=C1/C(=C/c2cccs2)CCC/C1=C\c1cccs1` the same measures were 0.973 ± 0.059 and 1.06 ± 0.036.
